Assay outcomes (PubChem)
An excerpt weighted towards active compounds, which were near 19% of everything screened.
DT40 TDP1 no CPT = qHTS for Inhibitors of human tyrosyl-DNA phosphodiesterase 1 (TDP1): qHTS in cells in absence of CPT. DT40 Tdp1-/- hTDP1 cells, no CPT, ATP luminescence, 48 h. Potency, µM (highest dose often 46.2 µM), for the others: at the highest dose activity change, negative = growth inhibition, usual class: inhibitors. actives 15% (n = 420,000). AID 686978, 2013; note: potency is the fitted concentration of half-maximal effect; nearly all actives have a fitted effect of over 55% in size
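Growth kinetics read by CellTiter-Glo luminescence after ≥48 hr at 37 °C. Cells: DT40 Tdp1-/- stably carrying human TDP1, 400 per well, compound exposure in the absence of CPT (DMSO vehicle).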
HT1080 IDH1KD tx = qHTS for induction of synthetic lethality in tumor cells producing 2HG: qHTS for the HT-1080-IDH1KD cell line; actives 2% (n = 360,000); Potency, µM (titrated, usually from 46.1 µM), inactives show at the highest dose activity, negative = toxicity, hits mostly cytotoxic; AID 686971, 2013; HT-1080 IDH1 knockdown viability, ATP luminescence, 48 h;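 note: potency is the fitted concentration of half-maximal effect; 0% = DMSO wells and -100% = cell-free medium wells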
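Using the IDH1-knockdown HT-1080 line run in the same batch and compound series as the NT line, viability after 48 h at 37 °C was determined by CellTiter-Glo luminescence and expressed as % activity.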
IL1B secr inh = qHTS for Inhibitors of Inflammasome Signaling: IL-1-beta AlphaLISA Primary Screen; activity change, % at 57.5 µM; AID 743279, 2014; THP-1 LPS/ATP IL-1B secretion, AlphaLISA, 16 h; active compounds read low; actives 4.7% (n = 360,000); in the data active = activity change below about -50%; inconclusive = mostly about -30% to -49%
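THP-1 cells pretreated 1 hr with compounds (up to 57.5 uM final), then stimulated with LPS (250 ng/mL final) plus ATP (1.25 mM final); secreted IL-1B measured by AlphaLISA after 16 hr, decreased signal indicating inhibition.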
HT1080-NT tox = qHTS for induction of synthetic lethality in tumor cells producing 2HG: qHTS for the HT-1080-NT fibrosarcoma cell line; actives 1.6% (n = 360,000); HT-1080-NT fibrosarcoma viability, CellTiter-Glo ATP luminescence, 48 h; Potency, µM (doses to about 46.1 µM), without a hit: top-dose activity, negative = less viability, most hits filed as cytotoxic; AID 686970, 2013;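 note: NT is the 2HG producing partner of a matched IDH1 knockdown line; potency is the fitted concentration of half-maximal effect; 0% = DMSO-treated cells and -100% = media-only wells without cells; nearly all actives have a fitted effect of over 55% in size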
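Luminescent CellTiter-Glo readout after 48 hours of compound exposure at 37 degrees C defined viability of HT-1080-NT cells. Activity was normalized to DMSO wells and cell-free media wells; concentration-response curves were fitted and assigned curve classes.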
TDP1 cell CPT = qHTS for Inhibitors of human tyrosyl-DNA phosphodiesterase 1 (TDP1): qHTS in cells in presence of CPT; actives 12% (n = 420,000); chicken DT40 Tdp1-/-;hTDP1 cells + 20 nM CPT, ATP luminescence, 48 h; Potency, µM (titrated, usually from 46.2 µM), for the others: top-dose activity change, negative = growth inhibition, actives largely listed as inhibitors; note: potency is the fitted concentration of half-maximal effect; nearly all actives have a fitted effect of over 55% in size
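Cell growth measured by CellTiter-Glo luminescence after a minimum 48 h, 37 C compound exposure with 20 nM CPT in Tdp1-knockout DT40 cells stably expressing hTDP1, seeded 400/well; qHTS titration format.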
* = called active by the depositor; ? = inconclusive; / = no result shown. Unless noted, calls come from the whole dose curve; as a rule, active = well fitted curve in the direction sought with a large enough effect; inconclusive = small, poorly fitted or top-dose-only effect, or another doubt; inactive = no such curve, though single readings can be large; an effect the other way counts as inactive or inconclusive. Unless noted, % is set by controls: 0 for no effect and ±100 for the full control effect.

SMILES	DT40 TDP1 no CPT	HT1080 IDH1KD tx	IL1B secr inh	HT1080-NT tox	TDP1 cell CPT
COc1c(Cl)cc(C(=O)Nc2cccc(-c3nc4ccccc4[nH]3)c2)cc1Cl	23µM*	/	/	/	?
Cc1ccc2nc(/C(C#N)=C\c3ccc(N4CCOCC4)o3)[nH]c2c1	21µM*	0%	-12	-2%	13µM*
CS(=O)(=O)N1CCc2cc(C(=O)Nc3ccc(Cl)c(C(F)(F)F)c3)ccc21	8.2µM*	/	/	/	18µM*
Cc1ccc(/C=C/C(=O)Nc2ccccc2C(N)=O)o1	10µM*	/	/	/	?
CN(C(=O)CSc1ncnc2ccccc12)C1CCCCC1	-15%	13%	-89*	12%	-5%
CCCNC(=O)C1(C)CCCN(Cc2cc3ccccc3o2)C1 (configuration not stated)	23µM*	-2%	2	3%	16µM*
CCN1C(=O)CSC1=NC12CC3CC(CC(C3)C1)C2	?	5%	-66*	0%	?
CCCn1c(CNc2ccc(Br)cc2)nc2ccccc21	?	-7%	-28	1%	23µM*
O=C(O)CSc1nc2c(c(=O)[nH]1)CCCC2	-1%	-3%	29	16%	-4%
Cc1ccc(SCCC(=O)Nc2cccc(N(C)S(C)(=O)=O)c2)cc1	?	-2%	0	-11%	-29%
O=C(NNC(=O)c1ccc(-n2cncn2)c([N+](=O)[O-])c1)c1ccc(Cl)cc1	-15%	1%	-21	-4%	-46%
CCCN(CCC)CCCNC(=O)c1cc2c(=O)[nH]c3ccccc3c2s1	-6%	-15%	-73*	-29%	35%
Cc1ccc(NC(=O)CN(C)C(=O)c2ccccc2Cc2ccccc2)cc1	?	-21%	-58*	-1%	?
Cc1cccc(C)c1OCC(=O)N(Cc1ccco1)C1CCS(=O)(=O)C1 (configuration not stated)	-8%	-6%	-16	9%	-10%
CCCCNC(=O)c1nc(C2CCN(S(=O)(=O)c3c(F)cccc3F)CC2)oc1-c1cccc(C(F)(F)F)c1	-10%	1%	0	2%	7%
CCc1ccc(-n2c(Cc3ccccc3)nnc2SCc2nc(-c3cccs3)no2)cc1	16µM*	/	/	/	23µM*
CN1CCN(c2ncnc3c2[nH]c2ccc(F)cc23)CC1	?	-23%	-21	0%	?
Cc1nc2ccccc2c(=O)n1/N=C/c1ccc(N(C)C)cc1	-19%	3%	0	14%	-1%
Cc1nc2ccccn2c1C(=O)N=Nc1c(O)n(CCC(C)C)c2ccccc12	7.3µM*	-2%	16	-2%	7.3µM*
Cc1ccc(C(=O)N(C)CC(=O)Nc2ccc(Cl)c(C(F)(F)F)c2)cc1S(=O)(=O)N1CCCCC1	23µM*	?	-23	?	?
CCN(CC)C(=O)[C@H]1C[C@H](CC(=O)NCCCn2ccnc2)C(=O)N2CCc3c([nH]c4ccc(Cl)cc34)[C@]12C	?	-2%	-2	-2%	?
COc1ccc(-c2cnnc(N/N=C/c3ccc(O)cc3)n2)cc1	12µM*	-13%	?	-15%	?
Brc1ccc(-c2nc3ncccn3c2Nc2ccc3c(c2)OCCO3)o1	-18%	0%	-6	4%	-25%
COc1ccc(CCN(Cc2nc3ccccc3c(=O)[nH]2)C(=O)C2CC2)cc1	-20%	-3%	2	-3%	-20%
